# Measured values taken from PubChem BioAssay (Tox21).
# Values without a mark were called inactive. Results filed as inconclusive are left out. Entries that show only a call come without a potency. Calls of active or inactive are those of the source. Unless noted, calls come from the whole dose curve; as a rule, active = well fitted curve in the direction sought with a large enough effect in the repeat runs; inconclusive = weak or mixed curves; inactive = no such curve, though single readings can be large; an effect the other way counts as inactive or inconclusive.
# Columns and labels:
# [1] = molecular target: Acetylcholinesterase (Homo sapiens) (UniProt P22303); assay: Acetylcholinesterase (AChE) small molecule antagonists: enzyme-based qHTS assay (AID 1347397; calls by dose curve; note: nearly all actives have a fitted effect of over 55% in size); details: Potency: AChE enzyme activity inhibition; outcome: AChE enzyme activity inhibition
# Sequence of Acetylcholinesterase (Homo sapiens) (P22303 whole entry, looked up): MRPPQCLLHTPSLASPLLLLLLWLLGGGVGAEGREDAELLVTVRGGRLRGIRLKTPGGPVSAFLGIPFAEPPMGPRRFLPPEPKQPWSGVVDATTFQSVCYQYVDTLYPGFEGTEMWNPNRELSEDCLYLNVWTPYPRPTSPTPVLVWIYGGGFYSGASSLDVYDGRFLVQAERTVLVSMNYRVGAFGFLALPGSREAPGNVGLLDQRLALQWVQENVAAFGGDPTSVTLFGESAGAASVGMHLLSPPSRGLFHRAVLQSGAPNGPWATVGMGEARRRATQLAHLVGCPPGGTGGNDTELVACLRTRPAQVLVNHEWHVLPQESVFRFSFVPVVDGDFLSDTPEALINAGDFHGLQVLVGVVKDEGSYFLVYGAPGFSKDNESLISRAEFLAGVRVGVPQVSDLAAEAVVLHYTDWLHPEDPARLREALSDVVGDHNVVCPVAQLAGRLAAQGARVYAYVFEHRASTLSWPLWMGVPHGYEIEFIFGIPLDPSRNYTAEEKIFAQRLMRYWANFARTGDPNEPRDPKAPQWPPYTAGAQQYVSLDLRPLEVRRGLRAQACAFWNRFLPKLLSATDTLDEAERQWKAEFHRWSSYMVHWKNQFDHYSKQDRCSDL
# How it was run: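 Compound or DMSO vehicle was pin-transferred onto recombinant human AChE (50 mU/mL as dispensed) and left 30 min at room temperature. Acetylthiocholine with DTNB then started the reaction, read colorimetrically 10 min later.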
# [2] = molecular target: Acetylcholinesterase (Homo sapiens) (UniProt P22303); assay: Acetylcholinesterase (AChE) small molecule antagonists: fluorescence cell-based qHTS assay (AID 1347398; calls by dose curve; note: nearly all actives have a fitted effect of over 50% in size); details: Potency: AChE activity; outcome: AChE activity
# How it was run: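 Using neuroblastoma SH-SY5Y cells as the enzyme source, test chemicals are preincubated 30 min at 37 C; AChE-driven acetylthiocholine cleavage is then quantified by thiocholine-dependent Thiolite Green fluorescence after 40 min at room temperature.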
# [3] = molecular target: Acetylcholinesterase (Homo sapiens) (UniProt P22303); assay: Acetylcholinesterase (AChE) small molecule antagonists: enzyme-based qHTS assay with human liver microsomes (AID 1347399; calls by dose curve; note: nearly all actives have a fitted effect of over 60% in size); details: Potency: qHTS inhibition; outcome: qHTS inhibition
# How it was run: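 Recombinant human AChE (50 mU/mL in the enzyme mix) and human liver microsomes (0.25 mg/mL final) were preincubated with compound and NADPH (0.25 mg/mL final) for 30 min at 37 C. Acetylthiocholine/DTNB was then added; thiocholine was read colorimetrically after 10 min at room temperature.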
# [4] = molecular target: Cytochrome P450 2D6 (Homo sapiens) (UniProt P10635); assay: Cytochrome P450 Family 2 Subfamily D Member 6 (CYP2D6) small molecule antagonists: luciferase reporter qHTS assay (AID 1671196); note: nearly all actives have a fitted effect of over 50% in size; for activity change, negative = inhibition: series mostly up to about 120 µM
# Sequence of Cytochrome P450 2D6 (Homo sapiens) (P10635 whole entry, looked up): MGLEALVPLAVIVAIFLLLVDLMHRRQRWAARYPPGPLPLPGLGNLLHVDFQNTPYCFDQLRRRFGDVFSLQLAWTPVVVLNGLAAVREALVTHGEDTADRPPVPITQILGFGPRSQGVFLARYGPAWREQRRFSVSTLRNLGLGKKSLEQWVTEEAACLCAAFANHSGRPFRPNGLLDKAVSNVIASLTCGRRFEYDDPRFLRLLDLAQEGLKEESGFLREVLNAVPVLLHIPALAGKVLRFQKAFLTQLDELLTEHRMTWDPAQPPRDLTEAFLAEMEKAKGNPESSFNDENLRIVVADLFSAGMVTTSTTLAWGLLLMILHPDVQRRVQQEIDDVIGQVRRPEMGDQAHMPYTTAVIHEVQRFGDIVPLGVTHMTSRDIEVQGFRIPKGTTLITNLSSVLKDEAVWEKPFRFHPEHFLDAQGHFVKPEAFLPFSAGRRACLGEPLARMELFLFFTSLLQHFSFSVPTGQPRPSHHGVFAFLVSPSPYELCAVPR
# How it was run: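 Enzyme and proluciferin substrate were first combined with test chemical for 10 min at room temperature. Adding NADPH regeneration solution started a 1 h reaction, stopped with luciferin detection reagent and read by luminescence 20 min later.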
# [5] = molecular target: Cytochrome P450 2C19 (Homo sapiens) (UniProt P33261); assay: Cytochrome P450 Family 2 Subfamily C Member 19 (CYP2C19) small molecule antagonists: luciferase reporter qHTS assay (AID 1671197); note: nearly all actives have a fitted effect of over 65% in size; for activity change, negative = inhibition: series mostly up to about 120 µM
# Sequence of Cytochrome P450 2C19 (Homo sapiens) (P33261 whole entry, looked up): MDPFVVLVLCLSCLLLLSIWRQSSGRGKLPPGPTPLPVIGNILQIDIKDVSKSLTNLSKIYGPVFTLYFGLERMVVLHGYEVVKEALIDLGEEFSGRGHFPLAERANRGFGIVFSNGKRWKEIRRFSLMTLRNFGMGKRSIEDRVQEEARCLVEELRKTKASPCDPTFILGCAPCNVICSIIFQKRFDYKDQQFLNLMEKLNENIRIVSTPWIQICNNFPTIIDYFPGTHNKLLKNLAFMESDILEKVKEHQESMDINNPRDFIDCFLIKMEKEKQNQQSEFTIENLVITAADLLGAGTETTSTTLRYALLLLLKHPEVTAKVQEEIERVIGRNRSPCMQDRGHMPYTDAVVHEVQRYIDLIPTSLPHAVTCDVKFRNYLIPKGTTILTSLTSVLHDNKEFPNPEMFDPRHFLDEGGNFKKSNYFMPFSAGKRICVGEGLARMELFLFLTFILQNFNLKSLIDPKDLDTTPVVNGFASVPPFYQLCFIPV
# How it was run: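 Inhibition of CYP2C19 was scored from loss of luminescence in a P450-Glo proluciferin substrate assay, NADPH-started and run 1 h at 37C, with ketoconazole as positive control.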
# [6] = molecular target: Cytochrome P450 2C9 (Homo sapiens) (UniProt P11712); assay: Cytochrome P450 Family 2 Subfamily C Member 9 (CYP2C9) small molecule antagonists: luciferase reporter qHTS assay (AID 1671198); note: nearly all actives have a fitted effect of over 50% in size; for activity change, negative = inhibition: series mostly up to about 120 µM
# Sequence of Cytochrome P450 2C9 (Homo sapiens) (P11712 whole entry, looked up): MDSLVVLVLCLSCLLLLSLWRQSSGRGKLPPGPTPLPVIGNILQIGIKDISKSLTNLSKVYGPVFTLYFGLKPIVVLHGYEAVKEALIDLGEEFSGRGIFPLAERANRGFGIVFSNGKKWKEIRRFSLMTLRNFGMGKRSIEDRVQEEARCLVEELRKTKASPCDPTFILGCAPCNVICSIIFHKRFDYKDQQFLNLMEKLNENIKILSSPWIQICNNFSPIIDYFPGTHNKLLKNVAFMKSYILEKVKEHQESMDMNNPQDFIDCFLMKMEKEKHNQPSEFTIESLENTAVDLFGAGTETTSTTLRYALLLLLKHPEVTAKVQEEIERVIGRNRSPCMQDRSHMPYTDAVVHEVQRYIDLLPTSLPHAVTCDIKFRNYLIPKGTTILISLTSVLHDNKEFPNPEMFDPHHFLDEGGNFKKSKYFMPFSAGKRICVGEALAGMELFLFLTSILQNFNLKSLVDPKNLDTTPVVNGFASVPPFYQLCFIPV
# How it was run: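 CYP2C9 activity was measured with a P450-Glo proluciferin substrate. Enzyme–substrate mix was held with compound for 10 min at room temperature, then NADPH regeneration solution was added for 1 h at 37C. Luciferin product was read as luminescence.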
# [7] = molecular target: Cytochrome P450 1A2 (Homo sapiens) (UniProt P05177); assay: Cytochrome P450 Family 1 Subfamily A Member 2 (CYP1A2) small molecule antagonists: luciferase reporter qHTS assay (AID 1671199); note: nearly all actives have a fitted effect of over 50% in size; for activity change, negative = inhibition: series mostly up to about 120 µM
# Sequence of Cytochrome P450 1A2 (Homo sapiens) (P05177 whole entry, looked up): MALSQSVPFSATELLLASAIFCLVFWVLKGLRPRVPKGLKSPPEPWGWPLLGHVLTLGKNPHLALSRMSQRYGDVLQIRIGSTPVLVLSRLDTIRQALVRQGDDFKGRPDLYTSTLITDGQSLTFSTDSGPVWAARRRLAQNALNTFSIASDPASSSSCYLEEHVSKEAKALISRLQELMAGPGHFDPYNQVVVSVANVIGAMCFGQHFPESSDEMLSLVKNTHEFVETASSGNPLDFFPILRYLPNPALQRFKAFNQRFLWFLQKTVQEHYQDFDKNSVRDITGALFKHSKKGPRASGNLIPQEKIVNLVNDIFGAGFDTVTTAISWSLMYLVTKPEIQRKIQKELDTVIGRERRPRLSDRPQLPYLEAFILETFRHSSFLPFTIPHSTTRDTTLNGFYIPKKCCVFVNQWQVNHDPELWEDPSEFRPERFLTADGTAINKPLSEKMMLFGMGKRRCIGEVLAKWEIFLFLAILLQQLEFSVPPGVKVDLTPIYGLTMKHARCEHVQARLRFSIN
# How it was run: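 Compounds were incubated with CYP1A2 and a luminogenic proluciferin substrate for 10 min at room temperature before the reaction was started with NADPH regeneration solution. After 1 h, detection reagent was added and light output, proportional to CYP activity, was recorded.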
# [8] = molecular target: Voltage-gated inwardly rectifying potassium channel KCNH2 (Homo sapiens) (UniProt Q12809); assay: Human Ether-a-go-go-Related Gene (hERG) channel small molecule antagonists: fluorescence cell-based qHTS assay (AID 1671200); note: nearly all actives have a fitted effect of over 50% in size;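 for activity change, negative = inhibition: hERG-expressing U2OS cells given a thallium stimulus after FluxOR II dye loading; series mostly up to about 77 µM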
# Sequence of Voltage-gated inwardly rectifying potassium channel KCNH2 (Homo sapiens) (Q12809 whole entry, looked up): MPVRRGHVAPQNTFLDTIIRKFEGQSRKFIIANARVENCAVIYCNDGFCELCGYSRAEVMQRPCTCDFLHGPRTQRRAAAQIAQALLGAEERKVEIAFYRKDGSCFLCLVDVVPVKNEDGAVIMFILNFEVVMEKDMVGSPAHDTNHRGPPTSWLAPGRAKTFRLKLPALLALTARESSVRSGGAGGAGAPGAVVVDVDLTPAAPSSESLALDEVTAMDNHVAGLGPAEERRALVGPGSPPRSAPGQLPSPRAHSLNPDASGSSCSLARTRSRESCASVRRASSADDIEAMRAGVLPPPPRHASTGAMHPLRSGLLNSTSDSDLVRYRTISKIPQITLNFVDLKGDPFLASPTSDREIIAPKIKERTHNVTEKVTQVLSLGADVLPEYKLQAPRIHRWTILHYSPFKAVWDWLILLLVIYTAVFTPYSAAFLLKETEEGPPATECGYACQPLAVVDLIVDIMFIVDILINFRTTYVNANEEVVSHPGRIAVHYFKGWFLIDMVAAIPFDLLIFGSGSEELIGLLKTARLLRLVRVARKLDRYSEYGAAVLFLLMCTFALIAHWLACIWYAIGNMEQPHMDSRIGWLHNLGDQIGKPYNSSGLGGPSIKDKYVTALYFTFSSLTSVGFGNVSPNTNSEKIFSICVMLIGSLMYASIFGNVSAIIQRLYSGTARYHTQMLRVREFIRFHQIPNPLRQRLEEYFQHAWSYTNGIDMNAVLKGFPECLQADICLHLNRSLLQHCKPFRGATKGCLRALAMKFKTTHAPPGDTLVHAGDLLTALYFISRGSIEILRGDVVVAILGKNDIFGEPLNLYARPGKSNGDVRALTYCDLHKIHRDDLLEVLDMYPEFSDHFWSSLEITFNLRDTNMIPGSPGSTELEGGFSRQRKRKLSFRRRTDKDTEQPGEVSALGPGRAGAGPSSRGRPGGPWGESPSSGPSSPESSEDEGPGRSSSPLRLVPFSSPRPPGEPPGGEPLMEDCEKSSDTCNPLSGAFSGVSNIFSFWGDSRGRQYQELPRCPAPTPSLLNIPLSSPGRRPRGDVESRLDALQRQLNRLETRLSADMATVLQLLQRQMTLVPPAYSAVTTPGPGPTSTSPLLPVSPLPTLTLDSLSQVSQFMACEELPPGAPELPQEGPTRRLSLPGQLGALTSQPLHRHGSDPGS
# How it was run: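 First, 1000 cells per well are seeded and cultured overnight at 37 C. Next, FluxOR II dye is loaded for 1 h at room temperature, protected from light. After 10 more minutes, stimulus is added and fluorescence is read.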
# [9] = molecular target: Cytochrome P450 3A4 (Homo sapiens) (UniProt P08684); assay: Cytochrome P450 Family 3 Subfamily A Member 4 (CYP3A4) small molecule antagonists: luciferase reporter qHTS assay (AID 1671201); note: nearly all actives have a fitted effect of over 50% in size; for activity change, negative = inhibition: series mostly up to about 120 µM
# Sequence of Cytochrome P450 3A4 (Homo sapiens) (P08684 whole entry, looked up): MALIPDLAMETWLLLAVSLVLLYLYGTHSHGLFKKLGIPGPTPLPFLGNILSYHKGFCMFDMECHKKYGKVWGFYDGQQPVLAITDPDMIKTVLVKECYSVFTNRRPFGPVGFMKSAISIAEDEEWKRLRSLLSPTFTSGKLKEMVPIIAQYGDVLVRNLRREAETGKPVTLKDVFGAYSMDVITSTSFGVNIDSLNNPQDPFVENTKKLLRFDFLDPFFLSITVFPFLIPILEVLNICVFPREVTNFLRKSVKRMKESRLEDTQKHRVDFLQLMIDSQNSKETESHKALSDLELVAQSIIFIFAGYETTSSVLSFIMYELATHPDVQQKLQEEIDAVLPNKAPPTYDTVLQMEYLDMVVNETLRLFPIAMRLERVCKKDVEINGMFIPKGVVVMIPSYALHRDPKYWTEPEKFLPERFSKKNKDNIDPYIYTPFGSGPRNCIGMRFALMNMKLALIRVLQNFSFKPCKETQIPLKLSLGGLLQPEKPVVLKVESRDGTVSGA
# How it was run: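 Enzyme and proluciferin substrate are mixed with test chemicals for 10 min, then NADPH regeneration system drives turnover for 1 h at room temperature. A detection reagent halts the reaction; luminescence after 20 min gives relative activity.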
# Potency is the fitted concentration of half-maximal effect.
compound,measurement,setting,value
CCC1(c2ccccc2)CCC(=O)NC1=O (stereo not given),Potency,[1],inactive
same,Potency,[2],inactive
same,Potency,[3],inactive
same,Potency,[4],inactive
same,Potency,[5],38.9 µM (active)
same,Potency,[6],inactive
same,Potency,[7],inactive
same,Potency,[8],inactive
same,Potency,[9],inactive
CN(C)C(=O)Oc1cc(OC(=O)N(C)C)cc(C(O)CNC(C)(C)C)c1 (stereo not given),Potency,[1],inactive
same,Potency,[2],inactive
same,Potency,[3],inactive
same,Potency,[4],4.9 µM (active)
same,Potency,[5],inactive
same,Potency,[6],inactive
same,Potency,[7],inactive
same,Potency,[8],inactive
same,Potency,[9],inactive
CC(Cc1ccccc1)NCCn1cnc2c1c(=O)n(C)c(=O)n2C (stereo not given),Potency,[1],inactive
same,Potency,[2],inactive
same,Potency,[3],inactive
same,Potency,[4],4.96 µM (active)
same,Potency,[5],78.7 µM (active)
same,Potency,[6],inactive
same,Potency,[7],inactive
same,Potency,[8],inactive
CC(Cl)(Cl)Cl,Potency,[1],inactive
same,Potency,[2],inactive
same,Potency,[3],inactive
same,Potency,[4],inactive
same,Potency,[5],inactive
same,Potency,[6],inactive
same,Potency,[7],inactive
same,Potency,[8],inactive
same,Potency,[9],inactive
[O-][Br+2]([O-])O,Potency,[1],inactive
same,Potency,[2],inactive
same,Potency,[3],inactive
same,Potency,[4],inactive
same,Potency,[5],inactive
same,Potency,[6],inactive
same,Potency,[7],inactive
same,Potency,[8],inactive
same,Potency,[9],inactive
COc1ccccc1OC,Potency,[1],inactive
same,Potency,[2],inactive
same,Potency,[3],inactive
same,Potency,[4],inactive
same,Potency,[5],79.6 µM (active)
same,Potency,[6],inactive
same,Potency,[7],inactive
same,Potency,[8],inactive
same,Potency,[9],inactive
NCC1(CC(=O)O)CCCCC1,Potency,[1],inactive
same,Potency,[2],inactive
same,Potency,[3],inactive
same,Potency,[4],inactive
same,Potency,[5],inactive
same,Potency,[6],inactive
same,Potency,[7],inactive
same,Potency,[8],inactive
same,Potency,[9],inactive
C=C(C)[C@H]1CN[C@H](C(=O)O)[C@H]1CC(=O)O,Potency,[1],inactive
same,Potency,[2],inactive
same,Potency,[3],inactive
same,Potency,[4],inactive
same,Potency,[5],inactive
same,Potency,[6],inactive
same,Potency,[7],inactive
same,Potency,[8],inactive
same,Potency,[9],inactive
CCOP(=S)(OCC)SCCl,Potency,[1],inactive
same,Potency,[2],inactive
same,Potency,[3],inactive
same,Potency,[4],inactive
same,Potency,[5],35.6 µM (active)
same,Potency,[6],14.2 µM (active)
same,Potency,[7],25.2 µM (active)
same,Potency,[8],inactive
same,Potency,[9],11.2 µM (active)
CC(Cc1ccccc1)NCCCCl (stereo not given),Potency,[1],inactive
same,Potency,[2],inactive
same,Potency,[3],inactive
same,Potency,[4],1.74 µM (active)
same,Potency,[5],inactive
same,Potency,[6],inactive
same,Potency,[7],inactive
same,Potency,[8],15.1 µM (active)
CCN(CC)C1CCCCC1,Potency,[1],inactive
same,Potency,[2],inactive
same,Potency,[3],inactive
same,Potency,[4],inactive
same,Potency,[5],inactive
same,Potency,[6],inactive
same,Potency,[8],inactive
same,Potency,[9],inactive
Clc1nc(Cl)nc(Nc2ccccc2Cl)n1,Potency,[1],inactive
same,Potency,[2],inactive
same,Potency,[3],inactive
same,Potency,[4],inactive
same,Potency,[5],79.6 µM (active)
same,Potency,[7],inactive
same,Potency,[8],inactive
same,Potency,[9],inactive
CC(O)CCl (stereo not given),Potency,[1],inactive
same,Potency,[2],inactive
same,Potency,[3],inactive
same,Potency,[4],inactive
same,Potency,[5],inactive
same,Potency,[6],inactive
same,Potency,[8],inactive
same,Potency,[9],inactive
CN(C)C1CCCCC1,Potency,[1],inactive
same,Potency,[2],inactive
same,Potency,[3],inactive
same,Potency,[4],inactive
same,Potency,[5],inactive
same,Potency,[6],inactive
same,Potency,[8],inactive
same,Potency,[9],inactive
Cc1cc(OC(=O)N(C)C)nn1C(=O)N(C)C,Potency,[1],5.03 µM (active)
same,Potency,[2],1.26 µM (active)
same,Potency,[3],39.9 µM (active)
same,Potency,[4],31.7 µM (active)
same,Potency,[5],35.6 µM (active)
same,Potency,[6],inactive
same,Potency,[8],inactive
same,Potency,[9],inactive
CCOc1cc(OP(=S)(OC)OC)nc(CC)n1,Potency,[1],inactive
same,Potency,[2],inactive
same,Potency,[3],inactive
same,Potency,[4],inactive
same,Potency,[5],35.6 µM (active)
same,Potency,[8],inactive
same,Potency,[9],inactive
CCOC(=O)N(C)N=O,Potency,[1],inactive
same,Potency,[2],inactive
same,Potency,[3],inactive
same,Potency,[4],inactive
same,Potency,[5],inactive
same,Potency,[6],inactive
same,Potency,[8],inactive
same,Potency,[9],inactive
CC[C@@H](CO)NC(=O)[C@@H]1C=C2c3cccc4c3c(cn4C)C[C@H]2N(C)C1,Potency,[1],4.36 µM (active)
same,Potency,[2],1.1 µM (active)
same,Potency,[3],inactive
same,Potency,[4],6.92 µM (active)
same,Potency,[5],inactive
same,Potency,[8],inactive
O=C(O)C(Br)(Br)Br,Potency,[1],inactive
same,Potency,[2],inactive
same,Potency,[3],inactive
same,Potency,[4],inactive
same,Potency,[5],31.7 µM (active)
same,Potency,[6],inactive
same,Potency,[8],inactive
same,Potency,[9],inactive
CNC(=O)NC(O)C(Cl)(Cl)Cl (stereo not given),Potency,[1],inactive
same,Potency,[2],inactive
same,Potency,[3],inactive
same,Potency,[4],inactive
same,Potency,[5],inactive
same,Potency,[6],inactive
same,Potency,[7],inactive
same,Potency,[8],inactive
same,Potency,[9],inactive
O=C(O)C(F)(F)C(F)(F)C(F)(F)C(F)(F)C(F)(F)C(F)(F)F,Potency,[1],inactive
same,Potency,[2],inactive
same,Potency,[3],inactive
same,Potency,[4],inactive
same,Potency,[5],inactive
same,Potency,[6],6.33 µM (active)
same,Potency,[8],inactive
same,Potency,[9],inactive
Brc1c(Br)c(Br)c(Br)c(Br)c1Br,"activity change, negative = inhibition",[1],-2.31% [at 10.5 µM]
same,"activity change, negative = inhibition",[2],-32.6% [at 10.5 µM]
same,"activity change, negative = inhibition",[3],-0.832% [at 10.5 µM]
same,"activity change, negative = inhibition",[4],-1.47% [at 10.5 µM]
same,"activity change, negative = inhibition",[5],-0.615% [at 10.5 µM]
same,"activity change, negative = inhibition",[6],0.0091% [at 10.5 µM]
same,"activity change, negative = inhibition",[8],19.9% [at 6.97 µM]
same,"activity change, negative = inhibition",[9],2.63% [at 10.5 µM]
CC[C@H](N)c1ccccc1,Potency,[1],inactive
same,Potency,[2],inactive
same,Potency,[3],inactive
same,Potency,[4],35.6 µM (active)
same,Potency,[5],63.3 µM (active)
same,Potency,[8],inactive
same,Potency,[9],31.7 µM (active)
CCC1(c2ccccc2)C(=O)N(COC)C(=O)N(COC)C1=O,Potency,[1],inactive
same,Potency,[2],inactive
same,Potency,[3],inactive
same,Potency,[4],inactive
same,Potency,[5],6.92 µM (active)
same,Potency,[7],inactive
same,Potency,[8],inactive
O=C(NC(=O)c1c(F)cccc1F)Nc1cc(Cl)c(F)c(Cl)c1F,Potency,[1],inactive
same,Potency,[2],inactive
same,Potency,[3],inactive
same,Potency,[4],inactive
same,Potency,[5],69.2 µM (active)
same,Potency,[7],30.9 µM (active)
same,Potency,[8],inactive
same,Potency,[9],inactive
Cn1c(CCCC(=O)O)nc2cc(N(CCCl)CCCl)ccc21,Potency,[1],inactive
same,Potency,[2],inactive
same,Potency,[3],inactive
same,Potency,[4],inactive
same,Potency,[5],inactive
same,Potency,[6],inactive
same,Potency,[7],inactive
same,Potency,[8],inactive
same,Potency,[9],inactive
CCCC(C)(COC(N)=O)COC(N)=O,Potency,[1],inactive
same,Potency,[2],inactive
same,Potency,[3],inactive
same,Potency,[4],inactive
same,Potency,[5],33.7 µM (active)
same,Potency,[7],inactive
same,Potency,[8],inactive
